# Inconclusive results are not listed. The source made the active and inactive calls. Unless noted, the call rests on the fitted dose curve.
# Experiments:
# [1] = molecular target: Nuclear receptor subfamily 1 group I member 2 (Homo sapiens) (UniProt O75469); assay: Dual reporter qHTS for agonist of Pregnane X Receptor (hPXR) against the NCATS DSHEA and TCM libraries: Luminescence readout (AID 1920059; active means well fitted curve in the direction sought with a large enough effect; an effect the other way counts as inactive or inconclusive; further: 0% is about no effect)
# From the text: Assay Development and Screening Technology Laboratory (ADST)
# National Center for Advancing Translational Sciences (NCATS), Rockville, MD
# National Institute of Health (NIH), Bethesda, Maryland
# Dietary Supplements and Natural Products have minor oversight of their safety and efficacy. We assembled a collection of Dietary Supplements and Natural Products (DSNP) as well as Traditional Chinese Medicinal (TCM) Plant extracts, which were screened against an in vitro panel of assays, including a liver cytochrome p450 enzyme panel, CAR/PXR signaling pathways, and P-gp transporter assays, to assess their activity. This pipeline facilitated the interrogation of Natural Product-Drug Interaction (NaPDI) through prominent metabolizing pathways. In addition, we compared the activity profiles of the DSNP/TCM substances with those of an approved drug collection. Many of the approved drugs have well-annotated mechanisms of action (MOA) while the MOAs for most of the DSNP and TCM samples remain unknown. Based on the premise that compounds with similar activity profiles tend to share similar targets or MOA, we clustered the library activity profiles to identify overlap with the NCATS Pharmaceutical Collection to predict the MOAs of the DSNP/TCM substances. Overall, we highlight four significant bioactivity profiles (measured by p-values) as examples of this prediction. To assess broad cytotoxicity, we employed screening against a HepG2 cell line. In addition, transporter-mediated drug interactions are utilized in the characterization of DDIs using a P-glycoprotein (P-gp) assays. To profile potential P-gp activity, a differential cell viability was measured against two cell lines: a parental KB-3-1 human cervical adenocarcinoma cell line and the drug-resistant subline KB-8-5-11 that overexpresses P-gp.
# To this end, we profiled both collections for potential CAR and/or PXR activity, employing a previously published 1536-well qHTS assay.
# [1] […]
# 8; Read; Fluorescence; ViewLux plate reader. […]
# 11; Read; Luminescence; ViewLux plate reader. […]
# [2] = molecular target: Nuclear receptor subfamily 1 group I member 2 (Homo sapiens) (UniProt O75469); assay: Dual reporter qHTS for antagonist of Pregnane X Receptor (hPXR) against the NCATS DSHEA and TCM libraries: Luminescence Readout (AID 1920060; active means well fitted curve in the direction sought with a large enough effect; an effect the other way counts as inactive or inconclusive;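 further: HepG2 cells carrying hPXR luciferase reporter stimulated with rifampicin at 2 µM; 0% is about no effect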)
# Procedure, shortened: (§1)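 hPXR-Luc HepG2 cells exposed 24 h at 37 C to compounds with 2 uM rifampicin in antagonist mode; luciferase luminescence measured by ONE-Glo, with CellTiter-Fluor viability read beforehand.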
# [3] = Dual reporter qHTS for antagonist of Pregnane X Receptor (hPXR) against the NCATS DSHEA and TCM libraries: Fluorescence Readout (AID 1920061; active means well fitted curve in the direction sought with a large enough effect; an effect the other way counts as inactive or inconclusive; further: 0% is about no effect)
# Procedure, shortened: as §1
# [4] = qHTS for identification of novel therapeutic agents for treatment of microphthalmiaassociated transcription factor (MiT) renal cell carcinoma (RCC) (AID 1963991); settings: CellTiter-Glo, 48 h, stronger effect = lower value
# Procedure, shortened: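 Three TFE3-fusion RCC lines (UOK109, UOK124, UOK145), 500 cells/well in complete medium, were treated with MIPE 4.0 compounds for 48 hours at 37 C. Viability was by CellTiter-Glo luminescence, normalized to DMSO (100%) and empty wells (0%); curves fitted over 11 concentrations.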
# [5] = qHTS drug screen for cell cycle checkpoint inhibitors in PARPi-resistant BRCA-mutant ovarian cancer cell lines. (AID 1963452); settings: PEO1/OlaR viability, CellTiter-Glo luminescence, 96 h, stronger effect = lower value
# Procedure, shortened: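 PEO1, PEO4 and PEO1/OlaR ovarian cancer cells, 600 per well, exposed 96 h at 37C to a dilution series. Viability read by CellTiter-Glo luminescence, normalized to DMSO and empty wells; activity summarized as Z-AUC.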
# [6] = measured here: PEO1 parental Z-AUC
# Chain of Nuclear receptor subfamily 1 group I member 2 (Homo sapiens) (O75469 whole entry, looked up): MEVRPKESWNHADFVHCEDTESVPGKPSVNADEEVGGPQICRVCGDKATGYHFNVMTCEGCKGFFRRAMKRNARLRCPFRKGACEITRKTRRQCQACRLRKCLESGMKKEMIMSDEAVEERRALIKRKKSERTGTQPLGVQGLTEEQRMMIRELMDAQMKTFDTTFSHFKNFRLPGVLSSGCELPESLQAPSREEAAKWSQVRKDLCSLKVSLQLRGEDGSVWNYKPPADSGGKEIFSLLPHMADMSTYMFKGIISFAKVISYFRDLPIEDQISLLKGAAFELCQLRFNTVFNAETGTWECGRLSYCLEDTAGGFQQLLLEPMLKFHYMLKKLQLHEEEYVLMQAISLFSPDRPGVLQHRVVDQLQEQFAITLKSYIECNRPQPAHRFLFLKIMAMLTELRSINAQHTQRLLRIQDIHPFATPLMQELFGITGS
compound,measurement,setting,value
COc1cc(O)c2c(c1)C(=O)c1cc(C)cc(O)c1C2=O,Potency,[1],inactive
same,outcome,[2],inactive
same,outcome,[3],inactive
same,z-score,"[4]; TFE3-RCC UOK109 viability, measured here: UOK109 Z-AUC",1.36
same,z-score,"[4]; TFE3-RCC viability, measured here: UOK124 Z-AUC",1.13
same,z-score,"[4]; TFE3-RCC viability, measured here: UOK145 Z-AUC",1.08
Oc1ccc(C2CCN(c3ccnc4ccccc34)CC2)cc1O,Z-AUC,[5],0.817 (inactive)
same,Z-AUC,[5]; [6],-0.32
same,Z-AUC,[5]; measured here: PEO4 Z-AUC,0.401
CNC1CCC(N(Cc2cccc(-c3ccncc3)c2)C(=O)c2sc3c(F)ccc(F)c3c2Cl)CC1 (stereo not given),Z-AUC,[5],-0.961 (inactive)
same,Z-AUC,[5]; [6],-0.582
same,Z-AUC,[5]; measured here: PEO4 Z-AUC,-1.33
CC(C)C[C@H](CC(=O)O)C(=O)N[C@@H](Cc1c[nH]c2ccccc12)C(=O)N[C@@H](C)c1ccccc1,Z-AUC,[5],1.58 (inactive)
same,Z-AUC,[5]; [6],1.54
same,Z-AUC,[5]; measured here: PEO4 Z-AUC,1.63
O=c1cc(-c2ccccc2)oc2cc(O)c(O)c(O)c12,Z-AUC,[5],0.741 (inactive)
same,Z-AUC,[5]; [6],0.629
same,Z-AUC,[5]; measured here: PEO4 Z-AUC,0.577
Clc1ccc(COC(Cn2ccnc2)c2ccc(Cl)cc2Cl)cc1 (stereo not given),Z-AUC,[5],0.343 (inactive)
same,Z-AUC,[5]; [6],0.179
same,Z-AUC,[5]; measured here: PEO4 Z-AUC,0.161
Clc1ccc(CCC(Cn2ccnc2)Sc2c(Cl)cccc2Cl)cc1 (stereo not given),Z-AUC,[5],1.27 (inactive)
same,Z-AUC,[5]; [6],0.807
same,Z-AUC,[5]; measured here: PEO4 Z-AUC,0.874
O=c1c(O)c(-c2ccc(O)cc2)oc2cc(O)cc(O)c12,Z-AUC,[5],0.889 (inactive)
same,Z-AUC,[5]; [6],1.15
same,Z-AUC,[5]; measured here: PEO4 Z-AUC,1.73
CC(C)(Cc1ccc2ccccc2c1)NC[C@@H](O)COc1cccc(Cl)c1C#N,Z-AUC,[5],0.779 (inactive)
same,Z-AUC,[5]; [6],1.04
same,Z-AUC,[5]; measured here: PEO4 Z-AUC,0.976
C[C@H](NC(=O)c1sccc1OCc1ccc(Cl)cc1)c1ccccc1,Z-AUC,[5],0.368 (inactive)
same,Z-AUC,[5]; [6],-0.143
same,Z-AUC,[5]; measured here: PEO4 Z-AUC,-0.0391
COc1cccc([C@@H](C)NCCCc2ccccc2Cl)c1,Z-AUC,[5],0.861 (inactive)
same,Z-AUC,[5]; [6],1.12
same,Z-AUC,[5]; measured here: PEO4 Z-AUC,0.597
O=C(N[C@@H](c1ccccc1)[C@@H]1CCCCN1)c1cccc(C(F)(F)F)c1Cl,Z-AUC,[5],0.7 (inactive)
same,Z-AUC,[5]; [6],0.513
same,Z-AUC,[5]; measured here: PEO4 Z-AUC,0.741
CN1CCN(CCOc2cc(OC3CCOCC3)c3c(Nc4c(Cl)ccc5c4OCO5)ncnc3c2)CC1,Z-AUC,[5],0.642 (inactive)
same,Z-AUC,[5]; [6],0.934
same,Z-AUC,[5]; measured here: PEO4 Z-AUC,1.23
C[C@]12CCC3c4ccc(O)cc4CCC3C1CCC2=O (stereo not given in full),Z-AUC,[5],1.36 (inactive)
same,Z-AUC,[5]; [6],0.945
same,Z-AUC,[5]; measured here: PEO4 Z-AUC,1.78
COc1cccc2c1CCCC2CCCN1CCN(C2CCCCC2)CC1 (stereo not given),Z-AUC,[5],0.972 (inactive)
same,Z-AUC,[5]; [6],0.889
same,Z-AUC,[5]; measured here: PEO4 Z-AUC,0.366
O=c1cc(N2CCOCC2)oc2c(-c3cccc4c3sc3ccccc34)cccc12,Z-AUC,[5],0.27 (inactive)
same,Z-AUC,[5]; [6],0.135
same,Z-AUC,[5]; measured here: PEO4 Z-AUC,0.0636
Nc1ncnc2c1nc(Cl)n2[C@@H]1O[C@H](CO)[C@@H](O)[C@@H]1O,Z-AUC,[5],0.764 (inactive)
same,Z-AUC,[5]; [6],-0.225
same,Z-AUC,[5]; measured here: PEO4 Z-AUC,-0.377
COc1ccc(-c2cc(=O)c3c(O)cc(O)cc3o2)cc1O,Z-AUC,[5],0.388 (inactive)
same,Z-AUC,[5]; [6],0.498
same,Z-AUC,[5]; measured here: PEO4 Z-AUC,0.413
O=c1cc(CN2CCOCC2)occ1OCCCCCSc1ccnc2cc(C(F)(F)F)ccc12,Z-AUC,[5],-0.111 (inactive)
same,Z-AUC,[5]; [6],-0.421
same,Z-AUC,[5]; measured here: PEO4 Z-AUC,-0.0909
O=C(Nc1ccccc1Br)N[C@@H]1CCN(c2ccc(C(F)(F)F)cn2)C1,Z-AUC,[5],-0.871 (inactive)
same,Z-AUC,[5]; [6],0.714
same,Z-AUC,[5]; measured here: PEO4 Z-AUC,0.446
O=C(NCc1ccccc1)c1csc(Nc2ccncn2)n1,Z-AUC,[5],-0.615 (inactive)
same,Z-AUC,[5]; [6],0.117
same,Z-AUC,[5]; measured here: PEO4 Z-AUC,0.922
O=C(CCCCCCC(=O)Nc1ccccc1)NO,Z-AUC,[5],-0.11 (inactive)
same,Z-AUC,[5]; [6],-0.486
same,Z-AUC,[5]; measured here: PEO4 Z-AUC,-0.541
COCCOC(=O)C1=C(C)NC2=C(C(=O)CC(c3ccccc3OC)C2)C1c1cccc(O)c1 (stereo not given),Z-AUC,[5],-0.198 (inactive)
same,Z-AUC,[5]; [6],0.425
same,Z-AUC,[5]; measured here: PEO4 Z-AUC,0.517
Clc1ccc(C(c2ccc(Cl)cc2)n2cc[n+](CC(OCc3ccc(Cl)cc3Cl)c3ccc(Cl)cc3Cl)c2)cc1 (stereo not given),Z-AUC,[5],0.167 (inactive)
same,Z-AUC,[5]; [6],-0.468
same,Z-AUC,[5]; measured here: PEO4 Z-AUC,-0.455
COc1ccc2cc(-c3nc(-c4ccc(S(C)=O)cc4)[nH]c3-c3ccncc3)ccc2c1 (stereo not given),Z-AUC,[5],-0.0857 (inactive)
same,Z-AUC,[5]; [6],-0.107
same,Z-AUC,[5]; measured here: PEO4 Z-AUC,-0.281
CO[C@@H](C(=O)N1Cc2[nH]nc(NC(=O)c3ccc(N4CCN(C)CC4)cc3)c2C1)c1ccccc1,Z-AUC,[5],-0.0482 (inactive)
same,Z-AUC,[5]; [6],0.272
same,Z-AUC,[5]; measured here: PEO4 Z-AUC,-0.117
Cc1ccn(-c2ccc(-c3ncco3)cc2)c(=O)c1-c1ccc2nc(N)ncc2c1,Z-AUC,[5],1.02 (inactive)
same,Z-AUC,[5]; [6],0.788
same,Z-AUC,[5]; measured here: PEO4 Z-AUC,1.07
CCOC(CN1C(=O)[C@](CC(=O)Nc2ccc(C)cc2)(NC(=O)Nc2ccc(C)cc2)c2ccccc21)OCC,Z-AUC,[5],1.21 (inactive)
same,Z-AUC,[5]; [6],1.06
same,Z-AUC,[5]; measured here: PEO4 Z-AUC,1.28
O=C(Nc1ccccc1-c1cn2c(CN3CCNCC3)csc2n1)c1cnc2ccccc2n1,Z-AUC,[5],0.244 (inactive)
same,Z-AUC,[5]; [6],0.118
same,Z-AUC,[5]; measured here: PEO4 Z-AUC,-0.298
COc1cc(Nc2ncc(F)c(Nc3ccc4c(n3)NC(=O)C(C)(C)O4)n2)cc(OC)c1OC,Z-AUC,[5],0.179 (inactive)
same,Z-AUC,[5]; [6],0.902
same,Z-AUC,[5]; measured here: PEO4 Z-AUC,1.16
NS(=O)(=O)c1cccc2c1C(=O)c1cccc(O)c1C2=O,Z-AUC,[5],-1.32 (inactive)
same,Z-AUC,[5]; [6],-1.19
same,Z-AUC,[5]; measured here: PEO4 Z-AUC,-1.74
O=C(Nc1cccc(Br)c1)c1cccc(S(=O)(=O)N2CCCCCC2)c1,Z-AUC,[5],-0.479 (inactive)
same,Z-AUC,[5]; [6],0.243
same,Z-AUC,[5]; measured here: PEO4 Z-AUC,-0.0385
Clc1cc(Cl)cc(CNc2ncncc2-c2ccc3c(c2)OCO3)c1,Z-AUC,[5],0.335 (inactive)
same,Z-AUC,[5]; [6],-0.24
same,Z-AUC,[5]; measured here: PEO4 Z-AUC,-0.467
CC(=O)Nc1ccc([C@H](C)C(=O)Nc2ncc(C(C)C)s2)cc1,Z-AUC,[5],-0.905 (inactive)
same,Z-AUC,[5]; [6],-1.74
same,Z-AUC,[5]; measured here: PEO4 Z-AUC,-1.22
